This is part of a sample that, as a whole, favours compounds with a hit. Of some 79,000 tested, about 15% had one in any assay. Calls of active or inactive are those of the source. Cut-off read from the data, not from the text of the source: active = growth inhibition above about 70%; inactive = the rest.
How the values were obtained:
[1] = NCI Yeast Anticancer Drug Screen. Data for the rad50 strain (AID 155);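 note: 0% = growth of vehicle-only cultures of the same strain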; conditions: S. cerevisiae rad50 strain growth inhibition; at 50.0 µM; stronger effect = higher value
Summary of the method: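 Inhibition values express reduced yeast growth in compound-treated cultures relative to vehicle-treated controls.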

[2] = NCI Yeast Anticancer Drug Screen. Data for the mec2-1 strain (AID 157); conditions: S. cerevisiae mec2-1 strain, at 50.0 µM, stronger effect = higher value
Summary of the method: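 Test agents were screened against the mec2-1 yeast strain, with defined DNA repair or cell cycle alteration. Growth was scored as inhibition against vehicle-only controls.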

[3] = NCI Yeast Anticancer Drug Screen. Data for the sgs1 mgt1 strain (AID 161);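 note: 0% = growth of cultures given vehicle only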; conditions: S. cerevisiae sgs1 mgt1 strain, at 50.0 µM, stronger effect = higher value
Summary of the method: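 Mutant yeast exposed to compound; growth scored against vehicle-only wells.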

[4] = NCI Yeast Anticancer Drug Screen. Data for the cln2 rad14 strain (AID 165);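 note: 0% = growth equal to vehicle treated cultures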; conditions: S. cerevisiae cln2 rad14 strain, at 50.0 µM, stronger effect = higher value
Summary of the method: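 Growth of compound-exposed yeast (cln2 rad14 genotype) measured and expressed as inhibition relative to vehicle.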

[5] = NCI Yeast Anticancer Drug Screen. Data for the bub3 strain (AID 167); conditions: S. cerevisiae bub3 mutant strain, at 50.0 µM, stronger effect = higher value
Summary of the method: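 Steps: expose the mutant yeast strain to compound; grow alongside vehicle-treated cultures; measure growth; express inhibition against the vehicle cultures.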

[6] = NCI Yeast Anticancer Drug Screen. Data for the mlh1 rad18 strain (AID 175); conditions: S. cerevisiae mlh1 rad18 strain growth inhibition; at 50.0 µM; stronger effect = higher value
Summary of the method: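 In this whole-cell yeast screen, a strain with altered DNA damage repair is challenged with compound, and its growth is measured against matched vehicle-treated controls.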

Measured: growth inhibition

CC1C(c2ccccc2)=NN(C)c2ccccc21 (stereo unspecified)
inactive: [1] 19.6% | [2] 0.6% | [3] 3.7% | [4] -28.1% | [5] 8.45% | [6] 21.8%

Clc1ccccc1OCCNC1CC1
inactive: [1] 20.7% | [2] -0.1% | [3] -10.8% | [4] -45% | [5] 4.95% | [6] 1.7%

CN(C)c1ncnc2c1ncn2CC(O)CN (stereo unspecified)
inactive: [1] -7.9% | [2] -8.65% | [3] -15.8% | [4] 4.4% | [5] 5.4% | [6] -17.2%

CCOC(=O)CC/C(C)=N/NC(=O)c1ccc[n+](C)c1
inactive: [1] -11.8% | [2] -3.65% | [3] -1.95% | [4] -29% | [5] -3.05% | [6] 2.65%

CCCCCCSc1n[nH]c(=S)s1
inactive: [1] -4.25% | [2] 9.55% | [3] 18.4% | [4] 24.6% | [5] -5.2% | [6] 13.4%

Cc1cccc(C)c1NC(=O)Nc1cccc(C#N)c1
inactive: [1] -0.3% | [2] -10.8% | [3] 7.35% | [4] 15.3% | [5] -0.55% | [6] 17.4%

O=C(O)C(=O)Cc1c[nH]c2ccccc12
inactive: [1] 1.2% | [2] -7.55% | [3] 29.4% | [4] 7.3% | [5] -11.1% | [6] -3.7%

COC1C(O)CC(OC2CC(OC3CC(O[C@@H]4C(=O)c5c(cc6cc(OC7CC(OC8CC(O)C(O)C(C)O8)C(O)C(C)O7)c(C)c(O)c6c5O)C[C@H]4[C@H](OC)C(=O)[C@@H](O)[C@@H](C)O)OC(C)C3O)OC(C)C2O)OC1C (stereo partly specified)
inactive: [1] 38.7% | [2] 28.9% | [3] 41.7% | [4] 43.7% | [5] 49.5% | [6] 48.5%

Cc1ccc(CNC(=O)Nc2cccc(Cl)c2)cc1C
inactive: [1] 6.05% | [2] 15.5% | [3] 7.05% | [4] 1.3% | [5] 16.8% | [6] 5.35%

Cc1ccc(-c2cn3c(nc4ccccc43)c(C)n2)cc1
inactive: [1] -27.5% | [2] 5.5% | [3] 15.3% | [4] -7.95% | [5] 13% | [6] -29.5%

COC(=O)CNC(=O)C1CSC(C)(C)N1C=O (stereo unspecified)
inactive: [1] -5.25% | [2] -9.85% | [3] 10.2% | [4] 2.4% | [5] 47.9% | [6] -6.2%

CC1(C)CC(=O)C2=C(C1)NC1=C(C2)C(=O)CC(C)(C)C1
inactive: [1] -15.4% | [2] -5.7% | [3] -22.4% | [4] 19.9% | [5] 7.6% | [6] 12.8%

Clc1cc(OCC23CC4CC(CC(C4)C2)C3)nc(OCC23CC4CC(CC(C4)C2)C3)n1
inactive: [1] -35.1% | [2] 4.6% | [3] -18.7% | [4] -4.8% | [5] 9% | [6] -13.4%

O=c1[nH]c2c(Cl)c(Cl)cc(Cl)c2o1
inactive: [1] 51.1% | [2] 6.4% | [3] 23.9% | [4] 48.2% | [5] 13.6% | [6] 43.6%

COc1ccc(/C=C2\CN(C)Cc3c2nc(N)nc3-c2ccc(OC)cc2)cc1
inactive: [1] 2.05% | [2] -13.1% | [3] 5.2% | [4] 38.1% | [5] -5.5% | [6] 5.75%

O=C(O)c1cccnc1C(=O)Nc1cccc2ccccc12
inactive: [1] 13.1% | [2] 13.4% | [3] 12.6% | [4] 0.9% | [5] 10.2% | [6] -16.6%

CC1=NN(C(=O)Cc2ccccc2)C(=O)/C1=C\c1ccccc1O
inactive: [1] -10.1% | [2] -39% | [3] -43.2% | [4] -5.7% | [5] -26.2% | [6] -39.9%

CC(=O)CCc1ccc(Cl)cc1
inactive: [1] -21.6% | [2] -3.55% | [3] -1% | [4] 3.1% | [5] 5.4% | [6] -4.4%

CC(=O)OC1CCC2(C)C(=CC=C3C4CCC(=O)NC4(C)CCC32)C1 (stereo unspecified)
inactive: [1] 19.5% | [2] 0.25% | [3] 21.4% | [4] 11.1% | [5] -3.6% | [6] 2.35%

CSCCC(N)C(=O)NCCNc1ccc(NCCNC(=O)C(N)CCSC)c2c1C(=O)c1ccccc1C2=O (stereo unspecified)
inactive: [1] -8.05% | [2] -0.9% | [3] -29% | [4] -0.5% | [5] -30.4% | [6] -44.4%

CC1C(O)CCC2C1(C)CCC1C2(C)CCC2(C)C3CC(C)(C)CCC3(C)CCC12C (stereo unspecified)
inactive: [1] -4.9% | [2] -3.3% | [3] 12.4% | [4] -10.1% | [5] 5.75% | [6] -6.75%

COC(=O)c1ccc(SCCC(=O)CNc2nc(N)nc(N)c2[N+](=O)[O-])cc1
inactive: [1] 32.1% | [2] -13.3% | [3] 17.6% | [4] 22.3% | [5] -0.2% | [6] 3.15%

CCOCCCN
inactive: [1] 37.5% | [2] 16.7% | [3] 6.85% | [4] 3.4% | [5] 16.9% | [6] 5.25%

CC(=NCCN(CCN=C(C)c1c(O)cc(C)oc1=O)CCN=C(C)c1c(O)cc(C)oc1=O)c1c(O)cc(C)oc1=O
inactive: [1] 22.4% | [2] -4.3% | [3] 1.8% | [4] 11.4% | [5] 6.3% | [6] 21.8%

CCOC(=O)c1ccc(NCC2CNc3ccccc3N2)cc1 (stereo unspecified)
inactive: [1] 36.2% | [2] -11.2% | [3] 17.7% | [4] -8.35% | [5] 23.2% | [6] 18.2%

COc1ccc(/C=c2\sc3n(c2=O)C(N)=C(C#N)C(c2ccc(OC)cc2)C=3c2nc3ccccc3[nH]2)cc1 (stereo unspecified)
inactive: [1] 18.1% | [2] -13.2% | [3] 9.95% | [4] -16.1% | [5] 8.95% | [6] 11.3%

COc1ccc2c(c1)CCCN2c1ccc(N=C(N)N)cc1
inactive: [1] 2.95% | [2] -6.35% | [3] -1.75% | [4] -17.8% | [5] 27.9% | [6] 16.5%

CCC(C)C1NC(=S)N(c2ccccc2)C1=O (stereo unspecified)
inactive: [1] -8.65% | [2] 7.05% | [3] -18.1% | [4] -0.55% | [5] -9% | [6] -30.4%

COc1ccc(C(C)S(=O)(=O)c2ccccc2)cc1OC (stereo unspecified)
inactive: [1] 6.2% | [2] 8.8% | [3] -2.9% | [4] -5.9% | [5] 6.1% | [6] 5.5%

CCOC(=O)/C(=C\c1ccccc1)C(=O)O
inactive: [1] -6.75% | [2] -29.9% | [3] -6.25% | [4] 26% | [5] -21.9% | [6] -1.8%

CCN(CC)CCC(=O)c1ccc(Oc2ccc(Cl)cc2)cc1
active: [1] 96.8% | [2] 83.8% | [3] 99% | [4] 80.2% | [5] 98.9% | [6] 99.2%

Cc1cccc2c1NC(=O)C2=O
inactive: [1] 21.6% | [2] 8.4% | [3] -2.8% | [4] 15.7% | [5] -0.65% | [6] 13.5%

Cc1cc(=O)n2c3c(cccc13)CCC2
inactive: [1] 26.3% | [2] -1.5% | [3] -3.15% | [4] 7.15% | [5] 3.9% | [6] 11.9%

Nc1ccc(-c2nc3ccccc3[nH]2)cc1
inactive: [1] -2.55% | [2] 17.8% | [3] 3.1% | [4] 9% | [5] 18.9% | [6] -0.8%

COC(=O)[C@@H]1[C@H](O)CC[C@H]2[C@@]1(C)CC[C@@H](C)[C@]2(COC(C)=O)CC(=O)c1ccoc1
inactive: [1] -27.1% | [2] -32.2% | [3] -37% | [4] -27.1% | [5] -47.9% | [6] -45.8%

OC1(C2(O)CCCCC2)CCCCC1
inactive: [1] -38.2% | [2] 13.4% | [3] 22.1% | [4] -32.5% | [5] -11.8% | [6] 3.75%

Nc1nnc(/C=C/c2ccc(Cl)cc2)o1
inactive: [1] -26.5% | [2] -8.15% | [3] -14.9% | [4] 2.9% | [5] -18.6% | [6] -11.3%

CN1N=CSC12C(=O)N(c1ccc(Cl)cc1)C(=O)N2c1ccc(Cl)cc1 (stereo unspecified)
inactive: [1] 18.1% | [2] 3.6% | [3] 11.2% | [4] 30.4% | [5] 51% | [6] 11.9%

Cc1ccc(C(C)C)nc1
inactive: [1] 17.1% | [2] 18.5% | [3] 19.1% | [4] 25.2% | [5] 22.5% | [6] 26.7%

COc1ccc2nc(NCN3C(=O)c4ccccc4C3=O)sc2c1
inactive: [1] 5.05% | [2] -4.05% | [3] -19.1% | [4] 26.9% | [5] 9.9% | [6] -5.5%

[N-]=[N+]=Nc1c(Cc2ccccc2)c(Cl)nc2ccccc12
inactive: [1] 40.5% | [2] 57.9% | [3] 62.5% | [4] 53.7% | [5] 65% | [6] 40.8%

— PubChem BioAssay (NCI)
